A selection: hits, their analogues and other compounds. The true share with any hit is near 17%.
DT40 TDP1 CPT – DT40-hTDP1 cell growth loss with CPT; chicken DT40 Tdp1-/-;hTDP1 cells + 20 nM CPT, ATP luminescence, 48 h; Potency, µM (doses to about 46.2 µM), inactives show at the top dose activity change, negative = growth inhibition, usual class: inhibitors; 420,000 compounds, 12% hits; note: % is set by controls: 0 for no effect and ±100 for the full control effect; nearly all actives have a fitted effect of over 55% in size
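Cell growth measured by CellTiter-Glo luminescence after a minimum 48 h, 37 C compound exposure with 20 nM CPT in Tdp1-knockout DT40 cells stably expressing hTDP1, seeded 400/well; qHTS titration format.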
HT1080-NT tox – kills 2HG-producing HT-1080-NT fibrosarcoma cells. HT-1080-NT fibrosarcoma viability, CellTiter-Glo ATP luminescence, 48 h. Potency, µM (series often up to 46.1 µM), without a hit: at the top dose activity, negative = less viability, most hits filed as cytotoxic. 360,000 compounds, 1.6% hits;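 note: NT is the 2HG producing partner of a matched IDH1 knockdown line; 0% = DMSO-treated cells and -100% = media-only wells without cells; nearly all actives have a fitted effect of over 55% in size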
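HT-1080-NT; 750 cells/well; 5% FBS RPMI; 48 h compound, 37 degrees C; CellTiter-Glo luminescence; curve fitting and curve-class assignment.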
TGFb SMAD3 inh – TGF-b pathway inhibition; HepG2 CAGA-GFP TGF-b/SMAD3 reporter, GFP fluorescence, 18 h; TGF-beta stimulated, 500 pg/mL final; Potency, µM (highest dose often 46.1 µM), for inactives: top-dose activity, negative = inhibition, hits mostly inhibitors; 410,000 compounds, 1.2% hits; AID 588855; note: % is set by controls: 0 for no effect and ±100 for the full control effect; nearly all actives have a fitted effect of over 65% in size
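HEPG2 CAGA-GFP, 1000 cells/well; 2 h settle, 37 C; cpd via pin tool; TGF-b 500 pg/mL final; 18 h, 37 C; GFP imaging ex488/em500-530; %Activity normalised to -TGF-b and +DMSO controls; CRC fit, curve class.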
HT1080 IDH1KD tx – HT-1080 IDH1 knockdown cell toxicity (counter line) | AID 686971 | 360,000 compounds, 2% hits | Potency, µM (highest dose often 46.1 µM), without a hit: at the highest dose activity, negative = toxicity, hits mostly cytotoxic | HT-1080 IDH1 knockdown viability, ATP luminescence, 48 h;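 note: 0% = DMSO wells and -100% = cell-free medium wells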
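Luminescent ATP read-out (CellTiter-Glo, 10 min at room temperature) after 48 h compound exposure at 37 °C gave viability of IDH1-knockdown HT-1080 cells. Activity was normalised to DMSO and cell-free wells, then fitted as concentration-response curves.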
HepG2 tox – counter-screen for TGF-b inhibitors: cytotoxicity in HepG2 cells | HepG2 CAGA-GFP viability, ATP luminescence, 18 h | Potency, µM (titrated, usually from 46.1 µM), without a hit: at the top dose activity change, negative = cytotoxicity, actives largely listed as cytotoxic | 410,000 compounds, 0.76% hits | AID 588856
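HepG2 CAGA-GFP cells (1000/well, DMEM with 1% FBS) received compound, then TGF-beta at 500 pg/mL final, and were incubated 18 hours at 37 degrees C. Viability was read by CellTiter-Glo luminescence. Media-only wells were set as complete cell-killing and DMSO as no toxicity.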
DT40 TDP1 no CPT – qHTS for Inhibitors of human tyrosyl-DNA phosphodiesterase 1 (TDP1): qHTS in cells in absence of CPT. 420,000 compounds, 15% hits. DT40 Tdp1-/- hTDP1 cells, no CPT, ATP luminescence, 48 h. AID 686978, 2013. Potency, µM (series often up to 46.2 µM), without a hit: at the top dose activity change, negative = growth inhibition, hits mostly inhibitors; note: % is set by controls: 0 for no effect and ±100 for the full control effect; nearly all actives have a fitted effect of over 55% in size
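Growth kinetics read by CellTiter-Glo luminescence after ≥48 hr at 37 °C. Cells: DT40 Tdp1-/- stably carrying human TDP1, 400 per well, compound exposure in the absence of CPT (DMSO vehicle).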
The depositor's hits bear a star; ? = inconclusive; . = not tested or not shown; [ ] = remark or other dose. Calls come from the whole dose curve; as a rule, active = well fitted curve in the direction sought with a large enough effect; inconclusive = small, poorly fitted or top-dose-only effect, or another doubt; inactive = no such curve, though single readings can be large; an effect the other way counts as inactive or inconclusive. Potency is the fitted concentration of half-maximal effect.

SMILES	DT40 TDP1 CPT	HT1080-NT tox	TGFb SMAD3 inh	HT1080 IDH1KD tx	HepG2 tox	DT40 TDP1 no CPT
CCc1c(C#N)c(SCCC(=O)Nc2ccc(OC)cc2)nc2c1C(=O)CC(C)(C)C2	-24.2%	-5.0%	-1.5%	-9.7%	-33.4%	?
O=C(Cc1ccc(-c2ccccc2)cc1)Nc1ncccc1O	-20.0%	-2.2%	-14.5%	-24.8%	-1.3%	1.0%
C=CCN(c1ccccc1)S(=O)(=O)c1cccc(C(=O)N2CCN(c3ncccn3)CC2)c1	6.51µM*	9.4%	-10.0%	2.9%	-18.5%	3.66µM*
CSc1ccc(Cn2c(C)c(C(=O)NCc3cccs3)sc2=O)cc1	?	-23.6%	3.5%	-26.5%	-15.2%	23.1µM*
COc1ccc(NC(=O)CCc2nc(-c3ccc(C)cc3)no2)c(OC)c1	?	-1.7%	0.0%	7.9%[9.24 µM]	-8.6%	18.4µM*
Cc1ccc(C)c(Cn2nnc3c(=O)[nH]c(C4CCN(S(=O)(=O)c5ccc(S(=O)(=O)N(C)C)cc5)CC4)nc32)c1	18.4µM*	-11.3%	2.4%	-0.1%	-2.2%	?
COc1ccccc1CNC(=O)c1c[nH]c2ccc(S(=O)(=O)Nc3cc(C)cc(C)c3)cc2c1=O	?	.	?	.	-38.5%	20.6µM*
Cc1ccc(OCC(=O)Nc2ccccc2N2CCOCC2)c(C)c1	18.4µM*	1.5%	-20.2%	-5.1%	1.7%	?
Cc1ccc(NC(=O)c2ccc(COc3ccccc3Cl)o2)cc1	?	.	-11.1%	.	-79.8%	?
CCOC(=O)c1ccccc1NC(=O)CSc1ncc2c(n1)-c1ccccc1N(CC)S2(=O)=O	?	.	3.1%	.	-3.7%	16.4µM*
CC(Oc1ccccc1)C(=O)N1CCN(S(=O)(=O)c2ccc(OC(F)(F)F)cc2)CC1 (configuration not stated)	18.4µM*	2.1%	4.0%	4.7%	-1.8%	?
O=C(Nc1ccc(NC(=O)c2ccco2)cc1)c1ccco1	-0.5%	-3.0%	0.0%	-5.8%	-15.7%	4.4%
CCCN1CCN(C(=O)C2CCN(S(=O)(=O)c3c(C)noc3/C=C/c3ccc(C)cc3)CC2)CC1	20.6µM*	16.4µM*	?	?	-61.0%	20.6µM*
Clc1cccc(CN2CCSCC2)c1	-15.9%	8.4%	27.0%	1.8%	7.6%	3.1%
CC(=O)c1ccc(NC(=O)c2nn(C)c3c2CS(=O)(=O)c2ccccc2-3)cc1	-17.5%	.	0.1%	.	-2.7%	-12.2%
CC(/C=N/NC(=O)CSc1nc(C)cc(C)n1)=C\c1ccccc1	?	1.4%	65.2%	-0.6%	-1.4%	?
Cc1ccc(NC(=O)CN2C(=O)C(c3ccc(F)cc3)=NC2(C)C)c(C)c1	-4.0%	.	.	.	-20.7%	-21.9%
Cc1cc(C)cc(NC(=O)CN2C(=O)NC(Cc3c[nH]c4ccccc34)C2=O)c1 (configuration not stated)	?	-5.3%	-17.3%	-4.9%	-23.7%	?
C=CCc1cc(/C=C2/NC(=S)NC2=O)cc(OC)c1O	14.6µM*	-7.6%	7.2%	-26.7%	3.3%	20.6µM*
COc1cccc(NC(=O)N(Cc2c[nH]c3ccccc23)C2CCCCC2)c1	8.2µM*	.	?	.	-35.2%	18.4µM*
CC1CCCN(c2c([N+](=O)[O-])c(=O)oc3ccccc23)C1 (configuration not stated)	15.8µM*	27.5%	29.0%	4.7%	1.9%	?
O=C(O)c1ccc(-c2cccc(-c3nn4c(=O)cc(N5CCNCC5)nc4s3)c2)cc1	.	.	3.4%	.	-2.3%	.
CCOC(=O)Cn1nnc(-c2cc(OC)c(OC)c(OC)c2)n1	-1.6%	23.1%	6.4%	21.9%	-6.8%	-0.4%
COc1ccc(/C=C/C(=O)Nc2nc(-c3cccs3)ns2)cc1	?	.	-5.2%	.	-49.7%	18.4µM*
